The values that follow come from PubChem BioAssay (NCI).

Each structure is given as a SMILES string. This is part of a sample that, as a whole, favours compounds with a hit. Of some 83,000 tested, about 20% had one in any assay.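 Compound tested at a single concentration for 48 hours in 96-well plates; a percent growth value below 10 was scored as active.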 A number with no mark means an inactive call. Calls of active or inactive are those of the source.

This test concerns M14 melanoma. As to the kind of experiment: NCI-60 one-dose screen, 48 h (100 = growth as untreated, 0 = no growth, -100 = all killed). The conditions noted are these: 10 µM unless noted.
With `CC(=O)O[C@H]1CC[C@]2(C)[C@H]3CC=C4[C@@H]5CC(C)(C)CC[C@]5(C(=O)OCC(COC(=O)C(Cl)Cl)(COC(=O)C(Cl)Cl)NC(=O)C(Cl)Cl)CC[C@@]4(C)[C@]3(C)CC[C@H]2C1(C)C`, the growth was 67.2%. As for `Clc1ccc(Cl)c(N=Cc2ccc3c(c2)OCO3)c1`, the figure is 102%; as for `CCN(CC)c1ccc2c(cc1=O)[C@@H](NC(C)=O)CCc1cc(OC)c(OC)c(OC)c1-2`, -0.777% (active). As to `COc1ccc(CNc2c3ccccc3nc3ccc(OC)cc23)cc1`, the growth is 19.5%. To `NC(=O)c1ccc[n+](Cc2ccccc2)c1` belongs 96.3%; to `N/N=C(\C(=N\N)c1ccccc1)c1ccccc1`, 96.6%; to `CC1=C(O)C(=O)CC1`, 105%.

With `CCN(CC)CCCC(C)Nc1ccnc2ccc(Oc3ccccc3)cc12` (centres undefined), the growth is -58% (active). In the case of `COc1cc2ncnc(Nc3ccc(S(=O)(=O)Nc4nccs4)cc3)c2cc1OCCCN1CCOCC1`, the growth is 107%. Regarding `CC(=O)Cc1ccccn1`, the growth was 102%. As for `CC1OC(n2c3ccccc3c3c4c(c5c6ccccc6[nH]c5c32)C(=O)N(CCN[C@H]2CCC[C@@H]2N)C4=O)CC(O)C1O` (some centres undefined), the figure is 36.1%. Regarding `O=C(C(=O)N1CCCC1)c1cn(CCCn2cc(C(=O)C(=O)N3CCCC3)c3cc(Br)ccc32)c2ccc(Br)cc12`, the growth is 89.2%. Turning to `CCCCCCCOc1cccc(/C=C2\N=C3SCCCN3C2=O)c1`, the growth was 102%. For `COc1ccc(NC(=O)c2sc3c(=O)[nH]c(C(F)(F)F)nc3c2C)cc1`, the growth is 116%. As for `C=C[C@H]1CCC/C=C/[C@@H]2C[C@H](O)C[C@H]2[C@H](O)/C=C/C(=O)O1`, the figure is -10.6% (active). As to `C=CC(=O)N1CN(C(=O)C=C)CN(C(=O)C=C)C1`, the growth is 87.1%. With `CC(C)CCSc1nc(Nc2ccccc2)c(C#N)c(-c2ccc(F)cc2)n1`, the growth was 70.1%. For the compound `COC(=O)c1ccc2c(c1)nc(-c1cc3ccccc3[nH]c1=O)n2-c1cc(C(C)(C)C)[nH]n1`, the growth was 58.2%. As for `O=C1NN(C(=O)c2ccccc2)C(c2ccc(Cl)c(Cl)c2)=C/C1=C\c1ccccc1[N+](=O)[O-]`, the figure is -28% [6.75 µM] (active); as for `O=C(CCl)Nc1ccc2c(c1)C(=O)c1ccccc1C2=O`, -31.6% (active). Regarding `CCOC(=O)C1C(=O)C=C(c2cc(OC)c(OC)c(OC)c2)CC1c1sc(N(C)Cc2ccccc2)nc1Cl` (centres undefined), the growth was 92%. To `N/C(=N\OC(=O)c1ccccc1)C(C(=O)NOC(=O)c1ccccc1)C1CCCCC1` (centres undefined) belongs 75.2%; to `C=C(C)[C@@H]1CC[C@]2(C(=O)O)CC[C@]3(C)[C@H](CC[C@@H]4[C@@]5(C)C[C@@H](CC#Cc6ccc(C(C)=O)s6)[C@H](O)C(C)(C)[C@@H]5CC[C@]43C)[C@@H]12`, 76%; to `CC(C)[C@@H]1C=C2CC[C@H]3[C@](C)(CN)CCC[C@]3(C)[C@H]2CC1`, 89.3%.

Turning to `COc1ccc(-c2cc(-c3cn(-c4cccc(Cl)c4)nc3-c3ccc(OC)cc3)[nH]c(=S)n2)cc1`, the growth is 92%. To `CCN1CCN(Cc2ccc(NC(=O)Nc3ccc(-n4ccc5c(NC(=O)c6ccccc6)nccc54)cc3)cc2C(F)(F)F)CC1` belongs -65.1% (active); to `Clc1ccc(C2=NN[C@H](c3cn(-c4ccccc4)nc3-c3ccccc3)C2)cc1`, 71.1%. For the compound `CC(C)CC1NC(=O)C(CC(C)C)N(CO)C1=O` (centres undefined), the growth is 101%.

`c1ccc(-c2ccc(-c3ccccc3)[nH]2)cc1`: the growth was 110%. In the case of `C=CCN(CC#N)CC=C`, the growth was 102%. As for `COc1ccc2c(c1)sc1nc(-c3ccccc3)c(-c3cccc4ccccc34)n12`, the growth was 21%. To `CC(C)c1nc2ccccc2n1CC(=O)N/N=C/c1cccc(O)c1` belongs 94.8%; to `CCCCCCCC/C=C\CCCCCCCC(=O)OCCCCCC`, 112%; to `CCN(CC)c1ccc(/C=N/NC(=O)c2ccc(S(C)(=O)=O)cc2)c(O)c1`, 3.37% (active).

As to `CC(=O)CC(c1ccc([N+](=O)[O-])cc1)c1c(O)c2ccccc2oc1=O` (centres undefined), the growth is 102%. With `CC1CCCN(CCCCOc2ccc(-c3ccc(C#N)cc3)cc2)C1` (centres undefined), the growth was 83.2%. To `Cn1c(-c2ccccc2)cc(=O)n1-c1ccccc1` belongs 110%; to `O=C(NCCN1CCCC1)n1cc(-c2ccncc2)c(-c2cc(O)cc(Cl)c2)n1`, 25.4%.

For the compound `C(=Nc1ccc(-c2ccc(N=Cc3ccccc3)cc2)cc1)c1ccccc1`, the growth is 104%.
